From PubChem BioAssay (NCATS)
Results filed as inconclusive are left out. A call without a number means that no potency is given here. A number with no mark means an inactive call. The source made the active and inactive calls. The call rests on the fitted dose curve; in most records, active means well fitted inhibition curve with a large enough effect; inconclusive means small, poorly fitted or top-dose-only effect; inactive means no such curve, though single readings can be large or run the other way. Where a SMILES comes first, the peptide text is derived from it. [ ]: non-standard residue; d: D form. ξ: configuration not given here. dPhe(4-Cl) = N[C@H](Cc1ccc(Cl)cc1)C(=O)O; d2Nal = N[C@H](Cc1ccc2ccccc2c1)C(=O)O; ξPhe(βξ-Me) = CC(c1ccccc1)C(N)C(=O)O; dCit = NC(=O)NCCC[C@@H](N)C(=O)O; d3Pal = N[C@H](Cc1cccnc1)C(=O)O; GABA = NCCCC(=O)O

Assay: Primary qHTS for inhibitors of nuclear receptor binding SET domain protein 2 (NSD2) in an RCH-ACV wild type WT cells (2C) (AID 1645877); further: nearly all actives have a fitted effect of over 70% in size
Conditions: RCH-ACV (leukaemia line) NSD2 WT (2C) viability, CellTiter-Glo, 72 h; series mostly up to 44.9 µM

Row | Structure (SMILES) | Potency | activity change, negative = cell killing
1 | CC(=O)N[C@H](Cc1ccc2ccccc2c1)C(=O)N[C@H](Cc1ccc(Cl)cc1)C(=O)N[C@H](Cc1cccnc1)C(=O)N[C@@H](CO)C(=O)N[C@@H](Cc1ccc(O)cc1)C(=O)N[C@H](CCCNC(N)=O)C(=O)N[C@@H](CC(C)C)C(=O)N[C@@H](CCCN=C(N)N)C(=O)N1CCC[C@H]1C(=O)N[C@H](C)C(N)=O (Ac-[d2Nal][dPhe(4-Cl)][d3Pal]SY[dCit]LRP[dA]-NH2) | inactive | –
2 | CC1(C)CC[C@]2(C(=O)O[C@@H]3O[C@H](CO[C@@H]4O[C@H](CO)[C@@H](O)[C@H](O)[C@H]4O[C@@H]4O[C@H](CO)[C@H](O)[C@H](O)[C@H]4O)[C@@H](O)[C@H](O[C@@H]4O[C@H](CO)[C@@H](O)[C@H](O)[C@H]4O)[C@H]3O)CC[C@]3(C)C(=CCC4[C@@]5(C)CC[C@H](O[C@@H]6OC[C@@H](O)[C@H](O)[C@H]6O)[C@@](C)(C(=O)O)C5CC[C@]43C)[C@@H]2C1 (stereo partly drawn) | – | -8.76% [at 9.23 µM]
3 | COc1cc2c(cc1OC)CC(=O)N(CCCNC[C@H]1Cc3cc(OC)c(OC)cc31)CC2 | inactive | –
4 | C[S+](CC[C@H](N)C(=O)[O-])C[C@H]1O[C@@H](n2cnc3c(N)ncnc32)[C@H](O)[C@@H]1O (stereo partly drawn) | inactive | –
5 | COC(=O)C1=CO[C@@H](O[C@@H]2O[C@H](CO)[C@@H](O)[C@H](O)[C@H]2O)C2C1C(=O)C[C@H]2C (stereo partly drawn) | inactive | –
6 | CC(C)C(C#N)O[C@@H]1O[C@H](CO[C@@H]2O[C@@H](C)[C@H](O)[C@@H](O)[C@H]2O)[C@@H](O)[C@H](O)[C@H]1O (stereo partly drawn) | inactive | –
7 | CC1NC(=O)CCCNC(=O)C(Cc2c[nH]c3ccccc23)NC(=O)C(C)NC(=O)C(C(C)C)NC(=O)C(C(C)c2ccccc2)NC(=O)C(C(C)C)NC1=O (stereo not drawn) (cyclo([GABA]AV[ξPhe(βξ-Me)]VAW); configuration not given here) | inactive | –
8 | C=C(C(=O)O)C1CCC2(C)CCC(O)C(=C)C2C1 (stereo not drawn) | inactive | –
9 | COC(=O)[C@@H](O)[C@H]1[C@@]2(C)CC3(O)[C@@H](C(=O)[C@H]2O)[C@]24O[C@]25CC(=O)O[C@@H](c2ccoc2)[C@]5(C)CCC4[C@]13C (stereo partly drawn) | inactive | –
10 | CCCOC(c1cc2nccc(C(=O)O)c2[nH]1)c1ccccc1Cl (stereo not drawn) | inactive | –
11 | CC1(C)C[C@H](O)C[C@@]2(C)OC(=O)C=C12 | inactive | –
12 | C/C=C/c1ccc(O[C@@H]2O[C@H](CO)[C@@H](O)[C@H](O)[C@H]2O)c(OC)c1 | inactive | –
13 | CCCOc1ccc(-c2nc(OC)c3ccccc3n2)cc1 | inactive | –
